Source: PubChem
Sampled rows, rich in hits. Any-hit rate of the full collection: about 19%.
IL1B secr inh: blocks inflammasome-driven IL-1 beta release. THP-1 LPS/ATP IL-1B secretion, AlphaLISA, 16 h; hits give low values. activity change, % at 57.5 µM. actives 4.7% (n = 360,000). AID 743279; in the data active = activity change below about -50%; inconclusive = mostly about -30% to -49%
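THP-1 cells pretreated 1 hr with compounds (up to 57.5 uM final), then stimulated with LPS (250 ng/mL final) plus ATP (1.25 mM final); secreted IL-1B measured by AlphaLISA after 16 hr, decreased signal indicating inhibition.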
HT1080NT lethal: kills 2HG-producing HT-1080-NT fibrosarcoma cells. HT-1080-NT fibrosarcoma viability, CellTiter-Glo ATP luminescence, 48 h. Potency, µM (series often up to 46.1 µM), for inactives: at the top dose activity, negative = less viability, hits mostly cytotoxic. actives 1.6% (n = 360,000). AID 686970;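 note: NT is the 2HG producing partner of a matched IDH1 knockdown line; potency is the fitted concentration of half-maximal effect; 0% = DMSO-treated cells and -100% = media-only wells without cells; nearly all actives have a fitted effect of over 55% in size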
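Viability of the 2HG-overproducing fibrosarcoma line after 48 hours of compound exposure at 37 degrees C was determined by luminescence with CellTiter-Glo, and concentration-effect curves were then fitted and categorized.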
TDP1 cell noCPT: qHTS for Inhibitors of human tyrosyl-DNA phosphodiesterase 1 (TDP1): qHTS in cells in absence of CPT; DT40 Tdp1-/- hTDP1 cells, no CPT, ATP luminescence, 48 h; Potency, µM (top dose mostly 46.2 µM), for inactives: at the highest dose activity change, negative = growth inhibition, actives largely listed as inhibitors; actives 15% (n = 420,000); AID 686978, 2013; note: potency is the fitted concentration of half-maximal effect; nearly all actives have a fitted effect of over 55% in size
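No-CPT arm: Tdp1-/-;hTDP1 DT40 cells (400/well) plus compounds, incubated ≥48 hr at 37 °C. Readout CellTiter-Glo luminescence.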
HT1080 IDH1KD tx: toxicity to HT-1080 IDH1 knockdown cells (counter line); HT-1080 IDH1 knockdown viability, ATP luminescence, 48 h; Potency, µM (doses to about 46.1 µM), inactives show at the top dose activity, negative = toxicity, usual class: cytotoxic; actives 2% (n = 360,000); AID 686971;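 note: potency is the fitted concentration of half-maximal effect; 0% = DMSO wells and -100% = cell-free medium wells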
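In this qHTS, HT-1080 cells depleted of IDH1 are exposed for 48 h at 37 °C to compound titrations. Toxicity is scored from CellTiter-Glo luminescence, with DMSO as full viability and medium alone as none.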
TDP1 cell CPT: growth inhibition of DT40 Tdp1-/-;hTDP1 cells with camptothecin (screen for TDP1 inhibitors). chicken DT40 Tdp1-/-;hTDP1 cells + 20 nM CPT, ATP luminescence, 48 h. Potency, µM (series often up to 46.2 µM), inactives show top-dose activity change, negative = growth inhibition, most hits filed as inhibitors. AID 686979. actives 12% (n = 420,000); note: potency is the fitted concentration of half-maximal effect; nearly all actives have a fitted effect of over 55% in size
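Cell growth measured by CellTiter-Glo luminescence after a minimum 48 h, 37 C compound exposure with 20 nM CPT in Tdp1-knockout DT40 cells stably expressing hTDP1, seeded 400/well; qHTS titration format.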
The depositor's hits bear a star; i = inactive; u = inconclusive; x = not tested or not shown. Unless noted, calls come from the whole dose curve; as a rule, active = well fitted curve in the direction sought with a large enough effect; inconclusive = small, poorly fitted or top-dose-only effect, or another doubt; inactive = no such curve, though single readings can be large; an effect the other way counts as inactive or inconclusive. Unless noted, % is set by controls: 0 for no effect and ±100 for the full control effect.

SMILES | IL1B secr inh | HT1080NT lethal | TDP1 cell noCPT | HT1080 IDH1KD tx | TDP1 cell CPT
COc1ccc(NC(=O)Cn2c(=O)n(-c3cc(C)cc(C)c3)c(=O)c3oc4ccccc4c32)cc1OC | x | x | 8.2µM* | x | 8.2µM*
O=C(Nc1cccc2ccccc12)c1csc([C@@H]2O[C@H](CO)[C@H](O)[C@H](O)[C@H]2O)n1 | 2.5 | 20.9% | -4.7% | 0.1% | -8.4%
O=C(CSc1nccn1Cc1ccccc1)NCc1ccco1 | x | x | 3.3% | x | -5.6%
COc1ccc(-c2cn3cc([N+](=O)[O-])ccc3n2)cc1OC | -29.7 | 14.0% | u | 7.5% | u
Cc1[nH]c2ccccc2c1C(=O)CN(C)c1ccccc1 | x | x | u | x | -113.7%
CCOC(=O)c1c(NC(=O)CCN2CCOCC2)sc2c1CC(C)(C)OC2 | -0.1 | 2.5% | u | -6.1% | 3.1%
N[C@@H](Cc1cnc[nH]1)C(=O)Nc1ccc2ccccc2c1 | -8.2 | 4.0% | -8.3% | 2.1% | 17.6%
Cc1ccc(C(=O)Nc2cccc(NC(=O)c3cccs3)c2)c(C)c1 | 0.8 | -6.8% | 16.4µM* | -7.4% | -66.9%
CCn1c(=NC(=O)c2ccco2)sc2cccc(F)c21 | 12.6 | -18.7% | u | 1.8% | u
O=C(NC1CCCC1)C(c1ccccc1)n1c(CSCCOc2ccccc2)nc2ccccc21 (stereo unspecified) | 23.8 | u | 16.4µM* | -23.2% | u
Cc1ccc([C@H]2N[C@]3(CCCN(Cc4ccc(Cl)cc4)C3=O)[C@H]3C(=O)N(C)C(=O)[C@@H]23)cc1 | 15.8 | 1.8% | u | -13.9% | u
Cc1c(NC(=O)c2ccccc2N(C)S(=O)(=O)c2ccccc2)c(=O)n(-c2ccccc2)n1C | -7.3 | 2.5% | 1.4% | 1.7% | -4.9%
COc1ccc(CC(=O)N2CCCc3ccccc32)cc1OC | 12.1 | -10.2% | u | -15.3% | -26.0%
O=C(NC1C/C=C\C(c2ccccc2)N(c2ccccc2)C(=O)C1)OCC1c2ccccc2-c2ccccc21 (stereo unspecified) | u | -1.6% | 0.164µM* | -11.5% | -82.1%
Cc1cc(SCC(=O)N/N=C/c2ccc(O)c(O)c2O)c(C)cc1Br | 23.3 | -24.1% | 4.61µM* | u | 3.26µM*
CC1(NC(=O)CC(c2ccccc2)(c2ccccc2)c2ccccc2)CCN(CCCc2ccccc2)C1=O (stereo unspecified) | -13.4 | u | 20.6µM* | u | 23.1µM*
Cc1ccc(CN2CCSc3ccc(C(=O)NCC(C)c4ccccc4)cc32)cc1 (stereo unspecified) | x | x | 23.1µM* | x | u
COc1ccc(-c2noc(N3CCC(C(=O)N4CCN(c5ccccc5F)CC4)CC3)n2)cc1 | x | x | 5.17µM* | x | u
CCOC(=O)c1cc(-c2ccccc2)n(CC(=O)Nc2cccc(OC)c2)c1C | -16.2 | -24.8% | 5.8µM* | u | u
COc1ccc(-c2nc3cc(C)ccc3cc2CN(C(=O)c2cc(C)nn2C)C2CC2)cc1OC | x | x | 20.6µM* | x | u
CCN(CC)CCC(=O)N1C/C(=C/c2ccccc2)C(=O)/C(=C\c2ccccc2)C1 | -99.2* | u | 3.66µM* | 2.91µM* | 1.84µM*
CCCCCCn1nc(C(=O)N(CCCC)c2c(N)n(CCC)c(=O)[nH]c2=O)c2ccccc2c1=O | -10.9 | -4.6% | -25.1% | -10.9% | -23.0%
COCCCNC(=S)N/N=C/c1ccc(O)cc1O | x | -10.1% | u | -17.3% | u
COc1ccc(-c2cc(C(F)(F)F)c(C#N)c(SCC(=O)Nc3ccc(F)cc3)n2)cc1 | x | x | -29.2% | x | -2.6%
Cc1ccc(NC(=S)Nc2ccc(OC(F)F)c(Cl)c2)cc1F | -95.0* | u | u | u | u
SMILES | IL1B secr inh | HT1080NT lethal | TDP1 cell noCPT | HT1080 IDH1KD tx | TDP1 cell CPT
CC(C)C[C@H]1CN([C@@H](Cc2ccc(O)cc2)CN2CCC[C@@H]2CN2C(=O)C(=O)NC[C@@H]2Cc2ccccc2)C(=O)C(=O)N1CC1CCCCC1 | u | -18.3% | u | -22.2% | u
C=CCN1C(=O)CSc2ccc(C(=O)NC3CCCCC3)cc21 | -8.8 | -8.9% | u | -9.5% | u
O=C(COC(=O)CNC(=O)c1ccc([N+](=O)[O-])o1)Nc1ncc(Cl)cc1Cl | -92.2* | -0.9% | -6.8% | -2.3% | u
Cc1nccn1CC(=O)N/N=C/c1c[nH]c2ccccc12 | 47.1 | -6.9% | u | -24.3% | -22.7%
COc1ccccc1-n1c(SC(C)C(=O)NCC2CCCO2)nc2cc(Cl)ccc2c1=O (stereo unspecified) | -6.5 | 0.2% | u | -2.1% | -22.4%
Cc1ccccc1-c1noc(CSc2nc(-c3ccc(F)cc3)cc(=O)[nH]2)n1 | x | x | -0.1% | x | -16.0%
COc1ccc(-n2cc(C(=O)NC(C)c3ccccc3)c3ccccc3c2=O)cc1 (stereo unspecified) | x | x | u | x | 18.4µM*
O=C1CC(/C=C/c2cccnc2)=Nc2ccccc2N1 | -92.8* | -0.2% | 16.4µM* | u | 13µM*
O=C(NC1CCCCC1)C(c1ccc(-c2ccccc2)cc1)n1c(=O)c(-c2ccco2)nc2ccccc21 (stereo unspecified) | 19.7 | u | 14.6µM* | u | u
CN(c1ncnc2c1c(-c1ccccc1)cn2-c1ccc(F)cc1)C1CCCCC1 | x | x | 23.1µM* | x | u
COCCNC(=O)CCc1c(C)nc2c(c(C)nn2-c2ccc(C)cc2)c1C | -2.5 | 2.9% | 18.4µM* | -6.2% | u
C=CCn1cc(C(=O)OC)c(=O)c2cc(S(=O)(=O)N(CC)CC)ccc21 | 7.6 | 0.1% | -2.2% | 0.0% | -2.2%
COCc1cc(C)nc2sc(C(=O)NCCO)c(-n3cccc3)c12 | 2.8 | 5.2% | 16.7% | 4.5% | -6.7%
CCOc1ccccc1C(=O)NC1CC2CCCC(C1)N2Cc1nnnn1Cc1ccco1 (stereo unspecified) | u | -0.4% | 16.4µM* | 8.0% | u
CCc1ccc(OCC(=O)NNC(=O)c2cnccn2)c(Br)c1 | 0.0 | u | 8.2µM* | u | 5.8µM*
COc1ccc(-c2nc3cnc(N(C)C)nc3n(C3CC3)c2=O)cc1 | x | x | -16.5% | x | -0.4%
Clc1cccc(Cc2c(-c3ccco3)nc3ccc(Cl)cn23)c1 | -58.6* | 23.1µM* | 23.1µM* | 18.4µM* | 20.6µM*
CCOc1ccc(CCNC(=O)c2cn(CC)c3ccc(S(=O)(=O)N4CCCCCC4)cc3c2=O)cc1OCC | x | x | 18.4µM* | x | u
